Our source for the growth values is PubChem BioAssay (NCI).

The panel holds about 83,000 compounds, 20% with a hit somewhere; the sample as a whole holds those more often.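 Results are percent growth after 48 hours of single-concentration exposure. 100 means growth as in untreated cells, lower positive values show inhibition; negative values down to -100 show cell death.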 Active and inactive are the calls of the source. The calls were made as follows: active = growth percent below 10; inactive = the rest.

The assay has as its system HL-60(TB) leukemia. The experiment in a line: NCI-60 one-dose screen, 48 h (100 = growth as untreated, 0 = no growth, -100 = all killed). As to conditions: 10 µM unless noted.
In the case of `CC(=O)Nc1ccc(-c2cn(-c3cccc(C(=O)Nc4cc(C(F)(F)F)cc(C(F)(F)F)c4)c3)nn2)cn1`, the growth is -60.5% (active).
The figure for `Cc1cc(C(F)(F)F)ccc1C(=O)Nc1sc2c(c1C#N)CCC(=O)C2` is -14.5% (active).
For the compound `COc1ccc(-n2c(NC(=O)N3CCN(C)CC3)c(C#N)c3ccccc32)cc1`, the growth was 74.2% (inactive).
Consider `COc1ccc(/C=C/C(=O)c2ccc(S(=O)(=O)NCCNc3nc(Nc4ccc(F)cc4)nc(N(C)C)n3)cc2)cc1`, for which the growth is 17.2% (inactive).
The figure for `C=CC(=O)N1CCN(c2ccc3nc4c(nc3c2C(F)(F)F)C(=O)c2ncccc2C4=O)CC1` is -24.7% (active); for `COc1cc(C2CC(c3ccc(S(=O)(=O)NCCNc4nc(N(C)C)nc(N5CCOCC5)n4)cc3)=Nc3c(N)nc(N)nc3N2)cc(OC)c1OC` (centres undefined) it is 93.6% (inactive); for `Cc1ccc(/C=C/C(=O)c2ccc(S(=O)(=O)NCCNc3nc(Nc4ccc(F)cc4)nc(N(C)C)n3)cc2)cc1` it is 13.5% (inactive).
For `Clc1ccc(/C=N/Nc2ncnc3sc4c(c23)CCN(Cc2ccccc2)C4)cc1` the value was -8.28% (active).
On to `CC1CC(c2ccc(N(C)C)cc2)=NN1c1nc(O)c(C2=c3cc(Br)ccc3=NC2=O)s1` (centres undefined), for which the growth is 68.7% (inactive).
`CCOc1ccccc1[C@H]1C(C(=O)c2ccc(Cl)cc2)C2(N[C@@H]1c1ccccc1)C(=O)Nc1ccccc12` (some centres undefined): the growth is -35.5% (active).
The figure for `CCOC(=O)C1=C(N)N(c2ccccc2)C2=C(C(=O)CC(C)(C)C2)C1c1cccc(Cl)c1Cl` (centres undefined) is 46.2% (inactive).
Turning to `Cn1cc(-c2cc3nc(-c4cn(C)c5ncc(Br)cc45)cc(N)n3n2)c2cc(Cl)ccc21`, the growth was -62.4% (active).
For `Cc1ccc2c(c1)nc(-c1ccccc1)n2CC(=O)N=Nc1c(O)[nH]c2ccc(Cl)cc12`, the growth is 46.2% (inactive).
The figure for `COc1ccc(OC)c(-c2cc(-c3c[nH]c4ccccc34)nc(N)c2C#N)c1` is -32.2% (active).
Consider `C/C(=N/O)c1ccc(NC(=O)CSc2nnc(-c3ccc(-c4nc5ccc(Cl)cc5[nH]4)cc3)o2)cc1`, for which the growth is 44% (inactive).
As for `O=C(O)c1cccc(-c2ccc(/C=N/NC(=O)c3[nH]c4ccc(Br)cc4c3-c3ccccc3)s2)c1`, the growth was 42.4% (inactive).
The figure for `CO[C@@H]1CSS[C@H]1Cn1nc(-c2ccc(Oc3ccccc3)cc2)c2c(N)ncnc21` is 25.8% (inactive).
`Nc1nnc(-c2c[nH]c3ccc(F)cc23)c(-c2c[nH]c3ncccc23)n1`: the growth is 63.3% (inactive).
The figure for `C=C1CCC2C3(C)COC(c4ccccc4F)OC3CCC2(C)C1CC(O)C1=CCOC1=O` (centres undefined) is 70.5% (inactive); for `CN1CCN(c2ccc3c4c(cccc24)C(=O)N(c2cccc(-c4nn(-c5ccccc5)cc4-c4nc5ccccc5s4)c2)C3=O)CC1` it is 102% (inactive); for `COc1cc2c3c(n(CCCNCCO)c(=O)c2cc1OC)-c1nc2c(cc1C3=O)OCO2` it is 38.3% (inactive).
On to `CCCCC[C@@H]1C/C=C(\C)[C@@H](O)C(C)(C)C(=O)[C@@H](C)/C=C(\C)[C@@H]2C[C@H](O)C[C@](O)(CC(=O)O1)O2`, for which the growth is 11.8% (inactive).
For `Cc1nn(-c2ccccc2)c2nc(C)n(CC(=O)N/N=C/c3cccc([N+](=O)[O-])c3)c(=O)c12` the value was 99% (inactive).
The figure for `O=c1[nH]n(C(=S)N/N=C/c2ccc(F)cc2)c(=O)c2ccccc12` is 44.7% (inactive); for `O=C(c1ccc([N+](=O)[O-])c([N+](=O)[O-])c1O)n1[nH]c(=O)c2ccccc2c1=O` it is 44.6% (inactive).
Turning to `NS(=O)(=O)c1ccc(N=Nc2c(O)n(CC(=O)Nc3ccccc3Br)c3ccccc23)cc1`, the growth was 76.6% (inactive).
With `CN1C(=O)/C(=C/c2ccc3ncsc3c2)NC1=NC12CC3CC(CC(O)(C3)C1)C2`, the growth is -16.6% (active).
The figure for `Oc1ccc(/C=C2\CCCc3cc4ccc(O)cc4[o+]c32)c(O)c1` is 33.4% (inactive); for `O=C(CSc1nnc(-c2ccc3nc(-c4ccc(Cl)cc4)[nH]c3c2)o1)Nc1ccc(Br)cc1` it is -22.3% (active); for `CCCCOc1ccc(Nc2nc3ccccc3nc2Nc2ccc(OCCCC)cc2)cc1` it is 79.7% (inactive).
For `COc1ccccc1[C@H]1C(C(=O)c2ccc(Cl)cc2)C2(N[C@@H]1c1ccccc1)C(=O)Nc1ccc(Cl)cc12` (some centres undefined) the value was -25.1% (active); for `O=C1Nc2cc(Cl)ccc2/C1=C/c1cccc(OCc2ccccc2)c1`, -25.3% (active).
Regarding `N#Cc1c(-c2ccc(F)cc2)nc(SCc2ccc([N+](=O)[O-])cc2)nc1N1CCOCC1`, the growth is 82.7% (inactive).
In the case of `CCOc1ccc(/C=N/NC(=O)Cn2nc(Cc3ccccc3)c3onc(C)c3c2=O)cc1`, the growth is 89.7% (inactive).
The figure for `Nc1cccc(SCc2cc3ccccc3[nH]c2=O)c1` is 42.2% (inactive).
The figure for `COc1ccc2cc([C@H](C)C(=O)NCc3ccccc3)ccc2c1` is 5.91% (active).
The figure for `CCOC(=O)c1ccc(NC(=S)NC(=O)c2ccc(NC(=O)C(C)C)cc2OC)cc1` is 46.3% (inactive); for `Cc1ccc(CSc2nc(Cl)c(C#N)c(-c3ccc(F)cc3)n2)cc1` it is 42% (inactive).
On to `Nc1nc(Nc2ccccc2)nn1Cc1c(Cl)cccc1Cl`, for which the growth is 30% (inactive).
